About 8,600 (12%) of roughly 69,000 compounds showed an effect of 50% or more. The entries come from a sample that favours strong results as a whole.
system: Plasmodium berghei; test: Screen against P. berghei liver stage (PbLuc), transformed with Luciferase, at 10uM; format: functional, HepG2; conditions: tested at 10 uM

Row | Compound | INHIBITION [%]
1 | Cc1nc(CN2C[C@@H]3CN(C(=O)c4cnccn4)C[C@@H]3C2)cs1 | -13.2
2 | CNC(=O)c1cc(C)n(-c2ccccc2)n1 | 36.2
3 | COc1ccc(OC2CCN(C(=O)c3cnc(C)s3)CC2)cc1 | 30.8
4 | CN(C)C1CCN(C(=O)c2ccnn2-c2ccc3ccccn23)CC1 | 4.98
5 | CCN1CCC(NC(=O)CNC(C)Cn2cccn2)CC1 (configuration not stated) | 88.6
6 | CC(=O)N1CC2(CCN(c3nccc4ccccc34)CC2)CC1C(=O)O (configuration not stated) | 29.2
7 | O=C1CN(C(=O)C2CN(c3ccc(F)cc3)CCO2)CCN1 (configuration not stated) | -19.925
8 | COc1cc(Oc2ccc(C#N)cn2)ccc1CN1CCCC1 | 82.9
9 | CC(C)N(CCO)C(=O)c1cc(COc2ccc3c(c2)CCCC3)on1 | -15.6
10 | Cc1nn(C)c(C)c1NC(=O)c1cccc(CN2CC[C@H](O)C2)c1 | 56.6
11 | CCNC(=O)[C@@H]1C[C@H](NC(=O)c2ccc(C)s2)CN1Cc1ccc(C)o1 | 68.9
12 | c1cc(CNCc2ccnc(N3CCOCC3)c2)c2c(c1)OCO2 | -35.2
13 | COCCN1CCn2cc(CN(C)Cc3ccco3)nc2C1 | 73
14 | Cn1ccnc1C(=O)N1CCOC(Cc2ccccc2Cl)C1 (configuration not stated) | 41.2
15 | CCOc1ccc(C(F)(F)F)cc1NCc1nc(C)c(C)o1 | 65.6
16 | CCN(CC)C(=O)C1CCN(C(=O)Nc2cccnc2OC)CC1 | 22.6
17 | CN(C)CCN1CCOCC12CCN(C(=O)C1CC1)CC2 | 6.55
18 | Cc1csc(CNC(=O)NC2CCCc3c2cnn3CCO)n1 (configuration not stated) | 14
19 | Cc1cnn(CCNCc2csc(-c3ccco3)n2)c1 | -4.9
20 | CSCC(=O)N1CCCC(CCC(=O)N(C)CCc2ccccn2)C1 (configuration not stated) | 29.2
21 | C[C@H](C(=O)N1Cc2ccccc2CC2(CCCN2C)C1)c1ccccc1 (some centres not stated) | 51.6
22 | CCc1nc(C2CCCN(C(=O)c3cccc(C(N)=O)c3)C2)no1 (configuration not stated) | 19.5
23 | CCn1ncc2c1CN(C(=O)c1cscn1)CC2COC (configuration not stated) | 45.1
24 | CCCn1cc(NC(=O)c2ccc(S(C)(=O)=O)cc2)ccc1=O | -5.65

Row | Compound | INHIBITION [%]
25 | O=C(Cc1csc(-c2ccccc2Cl)n1)NCc1cccc(C(=O)O)c1 | 17.1
26 | CCC1(C(=O)O)CCCN(C(=O)c2ccc(N3CCN(C)CC3)cc2)C1 (configuration not stated) | 33.7
27 | CCn1nc(C)c(CCNC(=O)C2CCCN(C(N)=O)C2)c1C (configuration not stated) | -8.11
28 | Clc1ccc2cccnc2c1CN1CCCCC1Cn1cncn1 (configuration not stated) | 45.65
29 | Cc1nc2ccccc2n1Cc1cc(C(=O)N(C)C2CCOC2)n[nH]1 (configuration not stated) | -39.9
30 | COCCNC(=O)Cn1cc(OCc2ccc(F)cc2)c(=O)cc1C | 25.8
31 | CCCN1CCN(C(=O)c2ccc3ccccc3n2)[C@H]2CS(=O)(=O)C[C@H]21 | -15.1
32 | COc1ccc(-n2ccc(C(=O)N3CCN(C)CC3C)n2)cc1 (configuration not stated) | 20.9
33 | Cc1ccc2nc(CN3CCC(O)(CN4CCCC4)CC3)cc(O)c2c1 | 69.3
34 | Cc1cc(C)c2ncc(C#N)c(NC3CCN(CC(N)=O)CC3)c2c1 | -5.705
35 | c1ccc(CN2CCc3ncnc(-c4ccsc4)c3CC2)nc1 | 19.9
36 | Cc1cnn(CC(C)NCc2ccncc2)c1 (configuration not stated) | -17.6
37 | Cn1cc(CN2CCC[C@]3(C[C@H](Oc4ncccc4F)CO3)C2)cn1 | 31.5
38 | Cc1cc(C2CCC2)nc(N2CC(n3cccn3)C2)n1 | -9.91
39 | CCOCCCn1c(NC(=O)c2ccnc(C)n2)nc2ccccc21 | 25.4
40 | CCOCC1CN(CC2CC2)Cc2nn(C)cc21 (configuration not stated) | 52
41 | COCCNC(=O)c1ccc2c(=O)n3c(nc2c1)CCCCCC3 | 55.4
42 | O=C(c1ccco1)N1CC[C@@H]2O[C@@H](COCC3CCOCC3)CC[C@@H]21 | 68.9
43 | CN1CCN(c2ccc(F)cc2NC(=O)NCC[S+](C)[O-])CC1 (configuration not stated) | -33
44 | COCCCN1CCCCC12CC(=O)N(Cc1ccccn1)C2 (configuration not stated) | 18.7
45 | CCc1noc(C2CCCCN2C(=O)c2ccccc2)n1 (configuration not stated) | -45
46 | O=C(CCC1CCN(C2Cc3ccccc3C2)CC1)NCC1CCCO1 (configuration not stated) | 25.8
47 | Cc1cc(CNC(=O)CCN2CCN(c3ccccn3)CC2)c(C)o1 | 15.8
48 | COc1ccc(OC)c(-n2nnnc2SCC2CCCCO2)c1 (configuration not stated) | 20.9

Row | Compound | INHIBITION [%]
49 | CC(=O)Nn1c(C)cc(CN2CCCN(Cc3ccncc3)CC2)c1C | 20.4
50 | CN(C)CCn1c([C@H]2CCCO2)cc2cccnc21 | 56.8
51 | CS(=O)(=O)N1CCN(C(=O)c2cncs2)CC(C(N)=O)C1 (configuration not stated) | -0.8525
52 | Cc1ccc(F)cc1NC(=O)c1[nH]ncc1Br | 11.7
53 | CN(C)C(=O)c1ccc2c(c1)nc(N1CC[C@H](O)C1)n2C | 51.8
54 | O=C(NCC1CC1)c1cc2c(s1)CCN2c1ncccn1 | 75.6
55 | Cc1cccc(NC(=O)[C@@H]2CCCN2Cc2ccc(C#N)cc2F)n1 | 25.2
56 | CC(C)c1cc(NCc2csc(N(C)C)n2)nc(N)n1 | 87
57 | Cc1nc(C)c(C(=O)N2Cc3cc(F)ccc3CC2C)o1 (configuration not stated) | -9.17
58 | N#Cc1ccc(CS(=O)(=O)NC(=O)c2ccc(C#N)cc2)cc1 | -6.52
59 | Cc1nn(C)c2cnn(CCCNS(=O)(=O)Cc3ccccc3)c12 | 41.6
60 | CC(=O)N1CCN(c2cc(-n3cccc3)ncn2)CC1 | -12.1
61 | CCc1nc(C2CCCN(C(=O)c3ccncc3)C2)no1 (configuration not stated) | -61.4
62 | c1cc(CN2C[C@@H]3OCCN(CC4CC4)[C@@H]3C2)n[nH]1 | 59.3
63 | CCCN1CCN(Cc2cccc(OC(C)C)c2)[C@H]2CS(=O)(=O)C[C@H]21 | 40.1
64 | CC(C)(C)C(=O)CN1CCc2ccccc2NCCC1=O | 15.4
65 | O=C(c1ccc(N2CCCC2)nn1)N1CCCC(n2ccnc2)C1 (configuration not stated) | 29.2
66 | COCCN1CCN(Cc2cccnc2)[C@H]2CS(=O)(=O)C[C@H]21 | 43
67 | Cc1cc(-c2ccc(=O)n(C3CCN(C(=O)C4CC4)CC3)n2)c(C)o1 | 23
68 | Cc1ccc(C2CN(C(=O)c3c(C)cc(C)[nH]c3=O)CCO2)c(C)c1 (configuration not stated) | 55
69 | Cc1ccc(N2CCC3(CC2)CNC(=O)CO3)nn1 | 21.7
70 | CCS(=O)(=O)c1ccc(N2CCC(N)CC2)cc1 | 12.2
71 | COc1cc2c(cc1CNC(=O)C(C)n1ccnc1C(C)C)OCCO2 (configuration not stated) | 42.3
72 | O=C1CCCCN1CCc1nc(C2(c3ccc(F)cc3)CCOC2)no1 (configuration not stated) | -15.5

Reference: ChEMBL document CHEMBL4513216, “Probing the Open Global Health Chemical Diversity Library for Multistage-Active Starting Points for Next-Generation Antimalarials” (ACS Infect Dis, 2020)
